From PubChem BioAssay (Tox21)
“And” between values parts separate entries of the source, which are not always exact repeats. Equal entries are not always repeated. Results filed as inconclusive are left out. Where a call stands in place of a potency, no number is given. Where a structure was tested more than once in an assay, its records may differ in their call. The source made the active and inactive calls. Unless noted, calls come from the whole dose curve; as a rule, active = well fitted curve in the direction sought with a large enough effect in the repeat runs; inconclusive = weak or mixed curves; inactive = no such curve, though single readings can be large; an effect the other way counts as inactive or inconclusive.

How the values were obtained:
[1] = qHTS assay to identify small molecule antagonists of the glucocorticoid receptor (GR) signaling pathway - cell viability counter screen (AID 720693); note: nearly all actives have a fitted effect of over 55% in size; note: potency is the fitted concentration of half-maximal effect
[2] = qHTS assay for identifying genotoxic compounds that show differential cytotoxicity against isogenic chicken DT40 cell lines with known DNA damage response pathways - wild type cell line (AID 743012); note: nearly all actives have a fitted effect of over 60% in size; note: potency is the fitted concentration of half-maximal effect
How it was run: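 Viability of DNA repair-proficient chicken DT40 cells was assessed by CellTiter-Glo luminescence following 40 h compound exposure at 37 C/5% CO2.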

[3] = qHTS assay for identifying genotoxic compounds that show differential cytotoxicity against isogenic chicken DT40 cell lines with known DNA damage response pathways - Rev3 mutant cell line (AID 743014); note: nearly all actives have a fitted effect of over 55% in size; note: potency is the fitted concentration of half-maximal effect
[4] = qHTS assay for identifying genotoxic compounds that show differential cytotoxicity against isogenic chicken DT40 cell lines with known DNA damage response pathways - Rad54/Ku70 mutant cell line (AID 743015); note: nearly all actives have a fitted effect of over 60% in size; note: potency is the fitted concentration of half-maximal effect
[5] = qHTS assay to identify small molecule antagonists of the androgen receptor (AR) signaling pathway - cell viability counter screen (AID 743033; note: nearly all actives have a fitted effect of over 45% in size; note: potency is the fitted concentration of half-maximal effect)
[6] = molecular target: Androgen receptor (Homo sapiens) (UniProt P10275); test: qHTS assay to identify small molecule antagonists of the androgen receptor (AR) signaling pathway (AID 743035; active = well fitted inhibition curve with a large enough effect in the signal ratio in the repeat runs, not every such curve was filed as active; the % refers to the signal ratio; note: potency is the fitted concentration of half-maximal effect)
Sequence of Androgen receptor (Homo sapiens) (P10275 whole entry, looked up): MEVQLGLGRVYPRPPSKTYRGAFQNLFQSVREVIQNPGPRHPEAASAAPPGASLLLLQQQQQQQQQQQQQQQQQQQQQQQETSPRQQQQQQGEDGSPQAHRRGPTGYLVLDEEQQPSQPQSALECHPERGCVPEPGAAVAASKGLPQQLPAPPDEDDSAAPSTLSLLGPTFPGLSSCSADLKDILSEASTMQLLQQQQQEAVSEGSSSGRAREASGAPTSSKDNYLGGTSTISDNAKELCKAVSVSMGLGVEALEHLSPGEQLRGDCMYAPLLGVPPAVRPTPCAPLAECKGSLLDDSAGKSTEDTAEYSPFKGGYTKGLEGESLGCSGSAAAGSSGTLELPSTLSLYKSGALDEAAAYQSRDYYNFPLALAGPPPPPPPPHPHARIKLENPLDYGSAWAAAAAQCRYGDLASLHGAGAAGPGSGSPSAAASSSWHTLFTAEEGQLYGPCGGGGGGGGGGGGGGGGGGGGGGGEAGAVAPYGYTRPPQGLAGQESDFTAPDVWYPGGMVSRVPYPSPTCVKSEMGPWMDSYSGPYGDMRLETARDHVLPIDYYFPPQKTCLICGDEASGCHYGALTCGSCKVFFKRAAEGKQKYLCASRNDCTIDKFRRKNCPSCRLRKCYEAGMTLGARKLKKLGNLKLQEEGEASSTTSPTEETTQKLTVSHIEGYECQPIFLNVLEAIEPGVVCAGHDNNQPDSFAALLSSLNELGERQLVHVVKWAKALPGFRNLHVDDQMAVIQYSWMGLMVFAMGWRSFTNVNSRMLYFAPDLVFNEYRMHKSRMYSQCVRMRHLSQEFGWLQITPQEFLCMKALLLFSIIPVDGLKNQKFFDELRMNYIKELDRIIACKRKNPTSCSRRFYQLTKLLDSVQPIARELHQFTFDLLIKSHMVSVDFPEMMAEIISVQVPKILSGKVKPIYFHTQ
How it was run: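 Reporter HEK293 cells were exposed to compounds and R1881 overnight (16 h, 37C); beta-lactamase activity was then quantified by FRET fluorescence.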

[7] = molecular target: Androgen receptor (Homo sapiens) (UniProt P10275); test: qHTS assay to identify small molecule agonists of the androgen receptor (AR) signaling pathway (AID 743036; active = well fitted activation curve with a large enough effect in the signal ratio in the repeat runs, with a control signal flat, not every such curve was filed as active; the % refers to the signal ratio)
How it was run: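 In this Tox21 qHTS, 2,000 HEK293 AR-bla cells per well were incubated with compounds for 16 h at 37C and 5% CO2. Fluorescence intensity was recorded 2 h after adding LiveBLAzer B/G FRET substrate at room temperature.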

[8] = molecular target: Androgen receptor (Homo sapiens) (UniProt P10275); test: qHTS assay to identify small molecule agonists of the androgen receptor (AR) signaling pathway using the MDA cell line (AID 743040; note: nearly all actives have a fitted effect of over 20% in size)
How it was run: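 Luciferase agonist assay: 16 h compound exposure at 37C without CO2 in MDA-kb2 AR-luc cells, whose MMTV promoter responds to both AR and GR. Luminescence measured after 30 min room-temperature incubation with ONE-Glo.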

[9] = qHTS assay to identify small molecule antagonists of the androgen receptor (AR) signaling pathway using the MDA cell line - cell viability counter screen (AID 743041; note: nearly all actives have a fitted effect of over 45% in size; note: potency is the fitted concentration of half-maximal effect)
How it was run: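 Viability read by CellTiter-Fluor fluorescence in the same wells as the antagonist screen, added after 15.5 h of a 16 h, 37C exposure. Human breast carcinoma MDA-kb2 AR-luc cells, compounds co-dosed with agonist R1881.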

[10] = molecular target: Androgen receptor (Homo sapiens) (UniProt P10275); test: qHTS assay to identify small molecule antagonists of the androgen receptor (AR) signaling pathway using the MDA cell line (AID 743042; note: nearly all actives have a fitted effect of over 55% in size; note: potency is the fitted concentration of half-maximal effect)
How it was run: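 Antagonist mode: compounds plus R1881 agonist added to MDA-kb2 AR-luc cells, incubated 16 h at 37C. Luciferase reporter luminescence quantified, with multiplexed CellTiter-Fluor readout for cell viability.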

Compound	Potency [1]	Potency [2]	Potency [3]	Potency [4]	Potency [5]	Potency [6]	outcome [7]	Potency [8]	Potency [9]	Potency [10]
Cc1cn[nH]c1	inactive	inactive	inactive	inactive	inactive	inactive	inactive	inactive	inactive	inactive
CCN(CC)CCOC(=O)C1(C2CCCCC2)CCCCC1	inactive	26.6 µM (active)	21.1 µM (active)	23.7 µM (active)	–	–	inactive	inactive	–	inactive
ClC/C=C\CCl	inactive	inactive	inactive	inactive	inactive	–	–	–	inactive	–
CO[C@H]1C=CO[C@@]2(C)Oc3c(C)c(O)c4c(O)c(cc(O)c4c3C2=O)NC(=O)/C(C)=C\C=C/[C@H](C)[C@H](O)[C@@H](C)[C@@H](O)[C@@H](C)[C@H](OC(C)=O)[C@@H]1C	inactive	inactive and 13.8 µM (active)	inactive and 6.91 µM (active)	inactive and 12.3 µM (active)	inactive and 49.3 µM (active)	–	–	–	–	–
CN(Cc1cc(Br)cc(Br)c1N)C1CCCCC1	inactive	10.6 µM (active)	6.68 µM (active)	10.6 µM (active)	–	–	–	–	inactive	–
CNC(=S)NN	inactive	7.7 µM (active)	7.7 µM (active)	7.7 µM (active)	3.89 µM (active)	–	–	–	48.6 µM (active)	–
C[C@H]1O[C@@H](O[C@H]2[C@@H](O)C[C@H](O[C@H]3[C@@H](O)C[C@H](O[C@H]4CC[C@@]5(C)[C@H](CC[C@@H]6[C@@H]5C[C@@H](O)[C@]5(C)[C@@H](C7=CC(=O)OC7)CC[C@]65O)C4)O[C@@H]3C)O[C@@H]2C)C[C@H](O)[C@@H]1O	535 nM (active) and 97.8 nM (active) and 193 nM (active)	596 nM (active) and 344 nM (active) and 854 nM (active)	596 nM (active) and 172 nM (active) and 428 nM (active)	750 nM (active) and 217 nM (active) and 381 nM (active)	–	338 nM (active) and 61.7 nM (active) and 136 nM (active)	–	–	inactive	–
S=P(N1CC1)(N1CC1)N1CC1	inactive	21.1 µM (active)	944 nM (active) and 319 nM (active)	26.6 µM (active) and 11.4 µM (active)	inactive	–	–	–	inactive	–
O=C1NCN(c2ccccc2)C12CCN(CCCC(c1ccc(F)cc1)c1ccc(F)cc1)CC2	21.3 µM (active)	6.68 µM (active)	10.6 µM (active)	9.44 µM (active)	inactive	–	–	–	29.8 µM (active)	–
CCCCCCCC/C=C/CCCOC(C)=O	inactive	inactive	–	inactive	inactive	–	–	–	inactive	–
C1CC(COCC2CO2)CCC1COCC1CO1 (stereo not drawn)	inactive	30.6 µM (active)	6.86 µM (active)	19.3 µM (active)	–	–	–	–	inactive	–
CCCCCCCCCCCCOC(=O)c1cc(O)c(O)c(O)c1	27.4 µM (active) and 34.7 µM (active)	609 nM (active) and 386 nM (active)	384 nM (active) and 273 nM (active)	342 nM (active) and 217 nM (active)	–	–	–	–	54.5 µM (active)	–
CSc1c(Cl)c(Cl)c(Cl)c(Cl)c1Cl	inactive	inactive	–	inactive	inactive	–	–	–	inactive	–
CCN(CC)CCNc1ccc(CO)c2sc3ccccc3c(=O)c12	inactive	0.841 µM (active)	0.298 µM (active)	0.237 µM (active)	–	–	–	–	26.6 µM (active)	–
CCCCCCCC/C=C\CCCCCCCC(=O)NCc1ccc(O)c(OC)c1	21.3 µM (active)	13.3 µM (active)	–	18.8 µM (active)	inactive	–	–	–	inactive	–
CSc1ccc2c(c1)N(CCC1CCCCN1C)c1ccccc1S2 (stereo not drawn)	54.7 µM (active)	5.96 µM (active) and 21.6 µM (active)	6.68 µM (active) and 17.2 µM (active)	9.44 µM (active) and 19.3 µM (active)	–	–	–	–	inactive	–
CNC(=O)c1cc(Oc2ccc(NC(=O)Nc3ccc(Cl)c(C(F)(F)F)c3)cc2)ccn1	19 µM (active)	4.73 µM (active)	–	5.31 µM (active)	16.9 µM (active)	–	–	–	16.8 µM (active)	–
O=C1NCCN1CCN1CCC(c2cn(-c3ccc(F)cc3)c3ccc(Cl)cc23)CC1	23.9 µM (active)	944 nM (active) and 1.5 µM (active)	–	1.68 µM (active) and 2.66 µM (active)	16.9 µM (active) and 21.3 µM (active)	16.9 µM (active) and 21.3 µM (active)	inactive	inactive	13.3 µM (active) and 21.1 µM (active)	11.9 µM (active) and 18.8 µM (active)
CC=O	25.7 µM (active)	0.0717 µM (active)	–	0.0717 µM (active)	22.9 µM (active)	–	–	–	63.9 µM (active)	–
CC(C)=C1CC[C@@H](C)CC1=O	inactive	inactive	–	inactive	inactive	–	–	–	inactive	–
CNCC[C@H](Oc1cccc2ccccc12)c1cccs1	inactive	5.31 µM (active)	9.44 µM (active)	9.44 µM (active)	–	–	–	–	24.8 µM (active)	–
CCCCOc1ccc(C(=O)CCN2CCCCC2)cc1	inactive	0.717 µM (active)	1.27 µM (active)	1.01 µM (active)	–	–	–	–	10.6 µM (active)	–
COC(=O)CC#N	inactive	inactive	–	inactive	inactive	–	–	–	inactive	–
C[C@@]12C(=O)OC(=O)[C@]1(C)C1CCC2O1	1.29 µM (active)	inactive	inactive	inactive	–	–	–	–	3.35 µM (active)	–
[O]=[Zr]	inactive	inactive	inactive	inactive	–	–	–	–	inactive	–

Compound	Potency [1]	Potency [2]	Potency [3]	Potency [4]	Potency [5]	Potency [6]	outcome [7]	Potency [8]	Potency [9]	Potency [10]
SCCCCCCCCS	inactive	68.6 µM (active)	–	54.5 µM (active)	inactive	–	–	–	inactive	–
CCCCNc1c(C(=O)OCC)c(C)nc2c1cnn2CC	inactive	21.1 µM (active)	–	26.6 µM (active)	inactive	–	–	–	inactive	–
COc1cc(C(C)C)c2c(c1)S(=O)(=O)N(COc1cc(=O)n3cccc(OCCN4CCCCC4)c3n1)C2=O	inactive	13 µM (active)	–	13 µM (active)	–	–	–	inactive	inactive	–
Clc1ccccc1CN1CCc2sccc2C1	inactive	23.7 µM (active)	–	26.6 µM (active)	inactive	–	–	–	inactive	–
CCc1ccc(O)c(C(C)(C)C)c1	inactive	43.3 µM (active)	–	30.6 µM (active)	–	–	–	–	–	–
C[Si](C)(C)Cl	inactive	inactive	–	inactive	inactive	inactive	inactive	inactive	inactive	inactive
Nc1ccc2cc3ccc(N)cc3nc2c1	19 µM (active)	2.66 µM (active) and 5.45 µM (active)	–	1.33 µM (active) and 1.37 µM (active)	–	–	–	inactive	–	–
CCCCCCCCCCCCCCCC	inactive	inactive	inactive	inactive	–	–	–	–	inactive	–
NC1(c2ccc(-c3nc4ccn5c(=O)[nH]nc5c4cc3-c3ccccc3)cc2)CCC1	inactive	1.19 µM (active)	–	1.33 µM (active)	–	–	–	–	–	–
CN(C)CCCN1c2ccccc2CCc2ccccc21	inactive	13.3 µM (active) and 8.63 µM (active)	23.7 µM (active) and 9.69 µM (active)	29.8 µM (active) and 9.69 µM (active)	–	–	–	–	inactive	–
O=C(O)c1cccc(Cl)n1	inactive	19.3 µM (active)	–	61.1 µM (active)	inactive	inactive	–	inactive	inactive	inactive
Nc1ncnc2c1ncn2[C@@H]1O[C@H](COP(=O)(O)O)[C@@H](O)[C@H]1O	inactive	inactive	–	inactive	inactive	–	–	–	inactive	–
Cc1occc1SSc1ccoc1C	inactive	19.3 µM (active)	19.3 µM (active)	15.4 µM (active)	–	–	–	–	inactive	–
c1ccc(Nc2cccc3ccccc23)cc1	44.2 µM (active)	69.5 µM (active)	61.9 µM (active) and 61.1 µM (active)	55.2 µM (active) and 61.1 µM (active)	–	–	–	–	inactive	–
COC(=O)NCCC[Si](OC)(OC)OC	inactive	61.1 µM (active)	68.6 µM (active)	–	inactive	–	–	–	inactive	–
CCCCCCCOC(=O)c1ccc(O)cc1	49 µM (active)	inactive	–	54.5 µM (active) and 48.6 µM (active)	inactive	–	–	–	inactive	–
C/C=C/C=N/NC(=O)c1ccncc1	inactive	inactive	inactive	inactive	–	–	–	–	inactive	–
Cc1c(-c2ccc(O)cc2)n(Cc2ccc(OCCN3CCCCCC3)cc2)c2ccc(O)cc12	inactive	11.9 µM (active)	–	13.3 µM (active)	–	–	–	–	–	–
Cc1ccc2ccc3cccc4ccc1c2c34	inactive	inactive	–	inactive	–	–	–	–	–	–
CCCCN(CCCC)CCC(O)c1cc2c(Cl)cc(Cl)cc2c2cc(C(F)(F)F)ccc12 (stereo not drawn)	inactive	11.4 µM (active)	–	10.1 µM (active)	inactive	–	–	–	inactive	–
CC(C)N=C(N)/N=C(\N)Nc1ccc(Cl)cc1	inactive	3.59 µM (active)	12.7 µM (active)	10.1 µM (active)	–	–	–	–	inactive	–
CCCCC(CC)COC(=O)c1ccc(O)cc1 (stereo not drawn)	43.5 µM (active)	–	43.1 µM (active) and 48.6 µM (active)	48.6 µM (active)	inactive	–	–	–	inactive	–
O=C1c2c(O)ccc([N+](=O)[O-])c2C(=O)c2c([N+](=O)[O-])ccc(O)c21	8.63 µM (active)	–	6.8 µM (active)	5.4 µM (active)	–	–	–	–	21.5 µM (active)	–
Oc1ccc(-c2ccc(O)cc2)cc1	inactive	–	17.3 µM (active)	24.5 µM (active)	inactive	–	–	–	inactive	–
